Experiment in all cases: DAPPL (digital affinity profiling via proximity ligation, sequencing); 10 mM Tris-HCl pH 7.5, 50 mM NaCl, 1 mM DTT, 4% glycerol, room temperature, 30 min; GST-TFs on glutathione beads, 16-mer random dsDNA library, 0.1% formaldehyde crosslink after washing; high values mean tight binding
Common to all, as to conditions: protein: recombinant; tags: N-terminal GST; dsDNA, one strand shown

In assay [1] the target is T1, ELK1 (Homo sapiens, UniProt P19419 1-428).
T1 sequence: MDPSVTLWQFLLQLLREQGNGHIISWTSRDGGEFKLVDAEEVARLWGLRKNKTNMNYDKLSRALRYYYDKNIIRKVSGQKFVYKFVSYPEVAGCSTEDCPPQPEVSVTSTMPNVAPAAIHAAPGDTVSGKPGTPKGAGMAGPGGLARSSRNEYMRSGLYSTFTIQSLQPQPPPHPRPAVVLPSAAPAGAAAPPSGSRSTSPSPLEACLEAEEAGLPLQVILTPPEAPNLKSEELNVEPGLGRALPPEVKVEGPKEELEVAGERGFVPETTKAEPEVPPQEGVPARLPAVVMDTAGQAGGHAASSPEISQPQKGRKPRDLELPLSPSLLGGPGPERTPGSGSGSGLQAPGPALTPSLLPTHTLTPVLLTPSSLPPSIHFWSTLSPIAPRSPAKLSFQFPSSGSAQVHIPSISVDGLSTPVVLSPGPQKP
In outline: (§1)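 GST fusions of human transcription factors were expressed in yeast and captured with glutathione beads. Once given DNA barcodes and pooled alongside a tag-only sample, they were incubated for 30 min at room temperature with 200 nmole of a random double-stranded 16-mer DNA library in Tris/NaCl/DTT/glycerol buffer, then washed, crosslinked (0.1% formaldehyde), proximity-ligated, PCR-amplified and sequenced on an Illumina NextSeq500. The binding signal of each hexamer is its read frequency for a factor divided by its frequency for the tag-only sample.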

Assay [2] concerns the target T2, GABPA (Homo sapiens, UniProt Q06546 1-454).
T2 sequence: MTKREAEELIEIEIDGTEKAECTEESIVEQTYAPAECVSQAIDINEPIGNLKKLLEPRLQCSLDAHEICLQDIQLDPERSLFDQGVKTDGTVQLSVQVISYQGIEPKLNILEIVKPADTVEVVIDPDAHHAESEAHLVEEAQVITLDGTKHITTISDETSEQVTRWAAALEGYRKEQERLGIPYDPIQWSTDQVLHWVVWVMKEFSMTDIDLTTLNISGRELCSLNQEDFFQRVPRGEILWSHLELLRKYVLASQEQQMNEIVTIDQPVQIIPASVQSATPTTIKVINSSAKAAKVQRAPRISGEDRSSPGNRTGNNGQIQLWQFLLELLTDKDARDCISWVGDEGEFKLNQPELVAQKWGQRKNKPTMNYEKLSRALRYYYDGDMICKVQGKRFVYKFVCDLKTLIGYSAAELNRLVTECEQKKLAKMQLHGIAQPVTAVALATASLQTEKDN
Put shortly:
as §1

The target in assay [3] is T3, ERG (Homo sapiens, UniProt P11308 1-479).
T3 sequence: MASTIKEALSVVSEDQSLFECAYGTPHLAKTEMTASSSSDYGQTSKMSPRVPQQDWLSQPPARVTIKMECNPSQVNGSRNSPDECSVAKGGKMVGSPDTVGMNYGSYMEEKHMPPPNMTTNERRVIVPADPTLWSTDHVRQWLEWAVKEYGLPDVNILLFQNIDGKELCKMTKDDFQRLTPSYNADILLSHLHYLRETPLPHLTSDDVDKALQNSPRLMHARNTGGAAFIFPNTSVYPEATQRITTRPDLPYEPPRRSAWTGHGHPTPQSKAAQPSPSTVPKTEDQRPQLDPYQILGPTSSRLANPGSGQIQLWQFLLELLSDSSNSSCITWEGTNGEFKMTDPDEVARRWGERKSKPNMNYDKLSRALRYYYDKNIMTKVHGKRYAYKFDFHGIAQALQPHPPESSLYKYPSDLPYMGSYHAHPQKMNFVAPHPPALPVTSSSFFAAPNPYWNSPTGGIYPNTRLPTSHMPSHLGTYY
In outline: as §1

The target of assay [4] is ELF1 (Homo sapiens, UniProt P32519 1-619). Put shortly:
as §1

Assay [5] deals with T4, EHF (Homo sapiens, UniProt Q9NZC4 1-300).
T4 sequence: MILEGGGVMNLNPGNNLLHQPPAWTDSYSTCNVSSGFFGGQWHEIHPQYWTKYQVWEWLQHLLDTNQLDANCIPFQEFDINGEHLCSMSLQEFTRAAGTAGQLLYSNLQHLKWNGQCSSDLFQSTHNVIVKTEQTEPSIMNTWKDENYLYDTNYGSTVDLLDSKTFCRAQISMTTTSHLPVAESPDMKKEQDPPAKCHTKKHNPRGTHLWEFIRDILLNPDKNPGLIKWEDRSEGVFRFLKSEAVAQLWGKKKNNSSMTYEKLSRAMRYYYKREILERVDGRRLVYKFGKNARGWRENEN
Put shortly: as §1

Assay [6] has as its target SPIB (Homo sapiens, UniProt Q01892 1-262). Put shortly: as §1
For assay [7], the target named is T5, FEV (Homo sapiens, UniProt Q99581 1-238).
T5 sequence: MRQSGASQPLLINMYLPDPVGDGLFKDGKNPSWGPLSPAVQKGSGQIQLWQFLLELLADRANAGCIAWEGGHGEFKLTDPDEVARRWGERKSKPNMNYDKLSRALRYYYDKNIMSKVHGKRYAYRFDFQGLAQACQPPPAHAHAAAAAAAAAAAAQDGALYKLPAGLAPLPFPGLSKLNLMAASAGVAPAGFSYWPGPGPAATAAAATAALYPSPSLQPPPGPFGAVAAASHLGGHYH
In outline: as §1

For assay [8], the target named is ETV5 (Homo sapiens, UniProt P41161 1-510). Put shortly: as §1
Sequence of ETV5 (P41161 whole entry): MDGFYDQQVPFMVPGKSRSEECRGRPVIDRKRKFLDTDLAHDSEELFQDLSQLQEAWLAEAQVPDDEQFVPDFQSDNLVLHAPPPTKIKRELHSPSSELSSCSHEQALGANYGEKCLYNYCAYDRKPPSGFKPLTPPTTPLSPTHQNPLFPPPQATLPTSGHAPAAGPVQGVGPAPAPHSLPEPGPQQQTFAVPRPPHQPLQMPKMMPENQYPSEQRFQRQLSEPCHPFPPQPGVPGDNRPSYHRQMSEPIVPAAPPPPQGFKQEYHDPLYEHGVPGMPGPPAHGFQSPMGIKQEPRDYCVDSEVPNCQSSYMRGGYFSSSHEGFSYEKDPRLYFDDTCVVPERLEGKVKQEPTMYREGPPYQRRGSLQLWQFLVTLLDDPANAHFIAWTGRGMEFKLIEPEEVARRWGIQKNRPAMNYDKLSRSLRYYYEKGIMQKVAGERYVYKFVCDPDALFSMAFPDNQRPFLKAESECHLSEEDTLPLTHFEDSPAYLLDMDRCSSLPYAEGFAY
In assay [9] the target is ELF4 (Homo sapiens, UniProt Q99607 1-663). In outline: as §1
Sequence of ELF4 (Q99607 whole entry): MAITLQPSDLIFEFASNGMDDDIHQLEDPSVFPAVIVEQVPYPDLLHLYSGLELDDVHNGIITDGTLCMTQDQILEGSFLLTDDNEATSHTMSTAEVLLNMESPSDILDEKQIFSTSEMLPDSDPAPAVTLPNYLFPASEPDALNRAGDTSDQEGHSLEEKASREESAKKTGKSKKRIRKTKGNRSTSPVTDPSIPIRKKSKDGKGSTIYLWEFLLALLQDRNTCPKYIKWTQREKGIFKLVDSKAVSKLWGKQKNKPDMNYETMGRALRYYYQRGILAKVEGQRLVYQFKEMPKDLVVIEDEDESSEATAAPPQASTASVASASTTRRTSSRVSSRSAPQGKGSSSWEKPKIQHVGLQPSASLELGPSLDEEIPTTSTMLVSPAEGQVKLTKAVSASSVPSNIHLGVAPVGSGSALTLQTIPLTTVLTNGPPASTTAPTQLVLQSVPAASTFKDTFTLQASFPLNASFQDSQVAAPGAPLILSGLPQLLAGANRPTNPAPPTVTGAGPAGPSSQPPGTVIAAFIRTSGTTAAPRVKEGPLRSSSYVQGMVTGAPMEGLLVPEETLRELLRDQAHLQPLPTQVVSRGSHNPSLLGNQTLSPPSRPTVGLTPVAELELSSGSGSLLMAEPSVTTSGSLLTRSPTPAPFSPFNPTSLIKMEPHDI
Assay [10] has as its target T6, ETV2 (Homo sapiens, UniProt O00321 1-342).
T6 sequence: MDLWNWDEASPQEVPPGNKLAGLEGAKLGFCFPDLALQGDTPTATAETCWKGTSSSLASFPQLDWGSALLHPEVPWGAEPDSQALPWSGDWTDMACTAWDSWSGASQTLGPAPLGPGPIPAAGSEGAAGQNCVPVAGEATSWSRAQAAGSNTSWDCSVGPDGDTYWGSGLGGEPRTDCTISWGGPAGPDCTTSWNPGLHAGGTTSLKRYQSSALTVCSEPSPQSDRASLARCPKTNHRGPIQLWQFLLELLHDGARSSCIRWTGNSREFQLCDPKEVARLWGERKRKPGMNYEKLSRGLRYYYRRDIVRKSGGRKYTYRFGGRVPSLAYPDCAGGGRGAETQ
In outline:
as §1

Assay [11] addresses T7, ELF3 (Homo sapiens, UniProt P78545 1-371).
T7 sequence: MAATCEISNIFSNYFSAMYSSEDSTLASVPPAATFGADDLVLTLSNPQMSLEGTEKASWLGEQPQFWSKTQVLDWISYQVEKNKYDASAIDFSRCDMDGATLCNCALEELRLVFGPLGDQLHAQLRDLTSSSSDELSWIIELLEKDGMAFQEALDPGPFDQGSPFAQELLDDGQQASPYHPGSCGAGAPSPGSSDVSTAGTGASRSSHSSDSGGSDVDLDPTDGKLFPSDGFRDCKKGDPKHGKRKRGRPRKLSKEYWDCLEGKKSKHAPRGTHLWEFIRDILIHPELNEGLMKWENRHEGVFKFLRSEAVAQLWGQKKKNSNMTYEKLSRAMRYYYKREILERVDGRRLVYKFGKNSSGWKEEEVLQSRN
Put shortly: as §1

In assay [12] the target is ETV1 (Homo sapiens, UniProt P50549 1-477). Put shortly:
as §1

For assay [13], the target named is T8, ERF (Homo sapiens, UniProt P50548 1-548).
T8 sequence: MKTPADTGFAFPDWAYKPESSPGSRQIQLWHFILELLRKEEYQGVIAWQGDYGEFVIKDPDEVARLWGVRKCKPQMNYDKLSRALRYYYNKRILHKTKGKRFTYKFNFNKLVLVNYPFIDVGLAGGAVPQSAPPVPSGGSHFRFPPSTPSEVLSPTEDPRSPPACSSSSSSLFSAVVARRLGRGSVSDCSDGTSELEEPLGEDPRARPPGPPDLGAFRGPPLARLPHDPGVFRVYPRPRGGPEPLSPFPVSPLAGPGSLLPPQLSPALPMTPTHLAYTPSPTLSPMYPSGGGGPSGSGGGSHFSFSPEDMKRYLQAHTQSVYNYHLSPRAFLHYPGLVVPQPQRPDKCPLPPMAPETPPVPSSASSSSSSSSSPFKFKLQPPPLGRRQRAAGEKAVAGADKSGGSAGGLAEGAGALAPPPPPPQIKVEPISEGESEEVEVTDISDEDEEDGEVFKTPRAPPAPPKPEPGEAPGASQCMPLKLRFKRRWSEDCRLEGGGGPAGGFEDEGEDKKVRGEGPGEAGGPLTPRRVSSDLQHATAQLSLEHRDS
In outline:
as §1

The target in assay [14] is T9, ETV3L (Homo sapiens, UniProt Q6ZN32 1-361).
T9 sequence: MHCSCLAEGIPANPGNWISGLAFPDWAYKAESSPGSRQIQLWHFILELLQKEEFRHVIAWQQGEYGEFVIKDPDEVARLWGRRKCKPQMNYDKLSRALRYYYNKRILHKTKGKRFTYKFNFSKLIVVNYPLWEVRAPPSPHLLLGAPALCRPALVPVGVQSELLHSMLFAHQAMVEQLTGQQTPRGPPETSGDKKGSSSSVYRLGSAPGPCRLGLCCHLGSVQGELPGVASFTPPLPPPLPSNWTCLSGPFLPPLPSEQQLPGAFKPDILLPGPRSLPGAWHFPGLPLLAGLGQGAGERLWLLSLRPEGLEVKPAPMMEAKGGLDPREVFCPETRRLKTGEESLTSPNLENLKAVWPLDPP
In outline:
as §1

For assay [15], the target named is T10, ETS2 (Homo sapiens, UniProt P15036 1-469).
T10 sequence: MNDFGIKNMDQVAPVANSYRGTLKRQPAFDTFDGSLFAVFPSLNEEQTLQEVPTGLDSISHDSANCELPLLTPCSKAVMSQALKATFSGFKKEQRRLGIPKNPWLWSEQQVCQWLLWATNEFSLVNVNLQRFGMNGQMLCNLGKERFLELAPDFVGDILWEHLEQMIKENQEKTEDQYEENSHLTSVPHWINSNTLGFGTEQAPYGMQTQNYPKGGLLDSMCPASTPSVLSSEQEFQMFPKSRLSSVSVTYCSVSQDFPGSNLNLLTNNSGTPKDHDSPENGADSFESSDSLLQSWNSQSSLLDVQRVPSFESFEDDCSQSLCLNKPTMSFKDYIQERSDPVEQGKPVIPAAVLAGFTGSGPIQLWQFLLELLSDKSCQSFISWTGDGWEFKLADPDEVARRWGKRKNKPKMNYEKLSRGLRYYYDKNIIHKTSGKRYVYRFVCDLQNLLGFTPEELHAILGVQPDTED
In outline: as §1

Assay [16] deals with T11, SPDEF (Homo sapiens, UniProt O95238 1-335).
T11 sequence: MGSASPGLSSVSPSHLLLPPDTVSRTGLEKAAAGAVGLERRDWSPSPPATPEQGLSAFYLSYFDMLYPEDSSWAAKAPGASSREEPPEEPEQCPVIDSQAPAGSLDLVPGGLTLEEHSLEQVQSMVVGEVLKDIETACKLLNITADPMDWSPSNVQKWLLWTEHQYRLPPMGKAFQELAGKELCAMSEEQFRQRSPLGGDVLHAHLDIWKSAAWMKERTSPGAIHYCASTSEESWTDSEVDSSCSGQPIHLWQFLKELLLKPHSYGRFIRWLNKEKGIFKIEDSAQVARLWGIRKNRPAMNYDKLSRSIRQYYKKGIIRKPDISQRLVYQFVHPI
Put shortly: as §1

Assay [17] deals with T12, ETV7 (Homo sapiens, UniProt Q9Y603 1-341).
T12 sequence: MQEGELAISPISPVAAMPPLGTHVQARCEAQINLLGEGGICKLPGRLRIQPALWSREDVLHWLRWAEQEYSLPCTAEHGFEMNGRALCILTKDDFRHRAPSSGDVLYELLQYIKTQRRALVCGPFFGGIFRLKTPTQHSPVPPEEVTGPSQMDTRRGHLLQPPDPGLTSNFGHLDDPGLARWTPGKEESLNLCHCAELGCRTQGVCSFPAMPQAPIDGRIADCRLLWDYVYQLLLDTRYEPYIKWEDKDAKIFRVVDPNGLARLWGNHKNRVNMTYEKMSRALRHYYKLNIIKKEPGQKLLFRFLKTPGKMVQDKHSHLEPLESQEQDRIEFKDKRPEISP
In outline: as §1

Assay [18] deals with T13, ETV3 (Homo sapiens, UniProt P41162-2 1-143).
T13 sequence: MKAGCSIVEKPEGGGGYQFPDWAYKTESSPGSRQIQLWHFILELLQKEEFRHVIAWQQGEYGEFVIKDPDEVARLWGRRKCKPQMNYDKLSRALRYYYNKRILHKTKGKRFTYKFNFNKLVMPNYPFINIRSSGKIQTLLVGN
In outline: as §1

Assay [19] addresses ETV6 (Homo sapiens, UniProt P41212 1-452). Put shortly:
as §1

Sequence of ELF1 (P32519 whole entry): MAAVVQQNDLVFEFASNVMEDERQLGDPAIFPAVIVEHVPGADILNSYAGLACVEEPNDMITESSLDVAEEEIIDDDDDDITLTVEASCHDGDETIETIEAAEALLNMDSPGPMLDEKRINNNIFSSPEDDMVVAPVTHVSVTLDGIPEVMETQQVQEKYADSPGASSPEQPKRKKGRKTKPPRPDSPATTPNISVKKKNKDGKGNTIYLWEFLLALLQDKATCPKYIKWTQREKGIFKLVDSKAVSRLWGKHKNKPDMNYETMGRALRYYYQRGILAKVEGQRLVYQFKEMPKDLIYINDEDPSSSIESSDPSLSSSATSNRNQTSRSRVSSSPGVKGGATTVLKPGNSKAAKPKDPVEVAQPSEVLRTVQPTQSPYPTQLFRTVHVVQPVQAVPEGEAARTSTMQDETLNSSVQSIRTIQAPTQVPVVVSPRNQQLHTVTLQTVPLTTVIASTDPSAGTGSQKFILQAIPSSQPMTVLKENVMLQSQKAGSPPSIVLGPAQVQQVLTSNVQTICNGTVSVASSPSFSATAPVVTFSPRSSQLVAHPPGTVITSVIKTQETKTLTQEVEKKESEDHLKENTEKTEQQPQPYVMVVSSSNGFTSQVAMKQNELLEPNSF
Sequence of SPIB (Q01892 whole entry): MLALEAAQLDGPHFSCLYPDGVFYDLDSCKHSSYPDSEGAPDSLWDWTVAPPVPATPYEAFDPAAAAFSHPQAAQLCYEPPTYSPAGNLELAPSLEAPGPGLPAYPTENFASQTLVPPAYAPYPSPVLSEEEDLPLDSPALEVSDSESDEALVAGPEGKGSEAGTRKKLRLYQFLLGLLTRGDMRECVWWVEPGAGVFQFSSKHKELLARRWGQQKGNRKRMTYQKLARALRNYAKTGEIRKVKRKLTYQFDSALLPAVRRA
Sequence of ETV6 (P41212 whole entry): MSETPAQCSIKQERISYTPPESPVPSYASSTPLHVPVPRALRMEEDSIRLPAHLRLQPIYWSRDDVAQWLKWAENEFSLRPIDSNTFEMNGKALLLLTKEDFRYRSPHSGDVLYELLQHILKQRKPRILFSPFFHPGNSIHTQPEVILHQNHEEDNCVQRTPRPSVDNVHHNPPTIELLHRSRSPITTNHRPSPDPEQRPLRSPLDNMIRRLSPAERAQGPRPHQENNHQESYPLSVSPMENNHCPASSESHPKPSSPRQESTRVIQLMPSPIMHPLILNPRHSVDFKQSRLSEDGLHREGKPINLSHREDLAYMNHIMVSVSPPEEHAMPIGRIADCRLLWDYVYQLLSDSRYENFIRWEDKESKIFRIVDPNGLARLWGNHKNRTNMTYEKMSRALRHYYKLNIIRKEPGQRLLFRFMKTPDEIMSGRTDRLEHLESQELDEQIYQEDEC
Sequence of ETV1 (P50549 whole entry): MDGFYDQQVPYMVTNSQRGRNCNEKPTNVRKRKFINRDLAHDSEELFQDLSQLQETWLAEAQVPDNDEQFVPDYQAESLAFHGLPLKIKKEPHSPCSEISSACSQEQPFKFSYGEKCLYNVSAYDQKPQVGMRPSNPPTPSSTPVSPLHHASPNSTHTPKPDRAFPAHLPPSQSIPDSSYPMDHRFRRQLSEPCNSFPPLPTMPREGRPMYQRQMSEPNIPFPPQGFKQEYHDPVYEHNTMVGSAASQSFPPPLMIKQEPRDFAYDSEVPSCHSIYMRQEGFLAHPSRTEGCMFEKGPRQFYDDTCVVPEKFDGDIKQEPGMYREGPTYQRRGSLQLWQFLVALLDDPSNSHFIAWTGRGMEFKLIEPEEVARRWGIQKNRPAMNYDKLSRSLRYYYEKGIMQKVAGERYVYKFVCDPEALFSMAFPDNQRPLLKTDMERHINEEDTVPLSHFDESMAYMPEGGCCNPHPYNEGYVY

On to AACCGC, for which the binding signal in assay [1] is 1.07 fold enrichment (6-mer frequency, TF over GST control); in assay [2], 1.1 fold enrichment (6-mer frequency, TF over GST control); in assay [3] it was 1.09 fold enrichment (6-mer frequency, TF over GST control); in assay [4], 1.11 fold enrichment (6-mer frequency, TF over GST control); in assay [5], 1.18 fold enrichment (6-mer frequency, TF over GST control); in [6], 1.12 fold enrichment (6-mer frequency, TF over GST control). Moreover, the binding signal was 1.09 fold enrichment (6-mer frequency, TF over GST control) in assay [7]; 1.09 fold enrichment (6-mer frequency, TF over GST control) in assay [8]; 1.12 fold enrichment (6-mer frequency, TF over GST control) in [9]; 1.12 fold enrichment (6-mer frequency, TF over GST control) in assay [10]; 1.1 fold enrichment (6-mer frequency, TF over GST control) in [11]; 1.02 fold enrichment (6-mer frequency, TF over GST control) in assay [12]. Besides, the binding signal in assay [13] was 1.08 fold enrichment (6-mer frequency, TF over GST control); in assay [14] it was 1.08 fold enrichment (6-mer frequency, TF over GST control); in [15] it was 1.1 fold enrichment (6-mer frequency, TF over GST control); in assay [16], 1.11 fold enrichment (6-mer frequency, TF over GST control); in assay [17], 1.07 fold enrichment (6-mer frequency, TF over GST control); in assay [18] it was 1.08 fold enrichment (6-mer frequency, TF over GST control). Further, in assay [19], the binding signal was 1.19 fold enrichment (6-mer frequency, TF over GST control).
